For test [1], the system named is Staphylococcus aureus. The test can be described thus: Antibacterial activity against Staphylococcus aureus MRSA ATCC 43300 (CO-ADD:GP_020); MIC in CAMBH media using NBS plates, by Resazurin F(560/590). It counts as functional. The following applies: Concentration 20 uM, ASSAY_TEST Inhibition of Bacterial Growth, detection method Resazurin, Fluorescence (ex560/em590), MEDIA CAMHB, plate type 384well, CORNING #3640, time 18 hr. (Alamar Blue is a resazurin reagent that responds to reducing activity.)

The subject of test [2] is Acinetobacter baumannii. The test can be described thus: Antibacterial activity against Acinetobacter baumannii ATCC 19606 (CO-ADD:GN_034); MIC in CAMBH media using NBS plates, by Resazurin F(560/590). It counts as functional. The following applies: Concentration 20 uM, ASSAY_TEST Inhibition of Bacterial Growth, detection method Resazurin, Fluorescence (ex560/em590), MEDIA CAMHB, plate type 384well, CORNING #3640, time 18 hr.

The subject of test [3] is Escherichia coli. The test can be described thus: Antibacterial activity against Escherichia coli ATCC 25922 (CO-ADD:GN_001); MIC in CAMBH media using NBS plates, by Resazurin F(560/590). It counts as functional. The following applies: Concentration 20 uM, ASSAY_TEST Inhibition of Bacterial Growth, detection method Resazurin, Fluorescence (ex560/em590), MEDIA CAMHB, plate type 384well, CORNING #3640, time 18 hr.

The test system of test [4] is Klebsiella pneumoniae. The following applies: Concentration 20 uM; ASSAY_TEST Inhibition of Bacterial Growth; detection method Absorption (OD600); MEDIA CAMHB; plate type 384well; NBS; CORNING #3640; time 18 hr.
For test [5], the system named is Candida albicans. The following applies: 20 µM.
Test [6] relates to Cryptococcus neoformans. The following applies: Concentration 20 uM; ASSAY_TEST Inhibition of Fungal Growth; detection method Resazurin; Absorption (OD600-OD570); plate type 384well; NBS; CORNING #3640.

As a reminder, the Inhibition is the relative decrease from the control value, in per cent.

SMILES strings stand for the structures. For part of these data: Results with a measured potency or affinity are listed apart.

For the compound `COC(=O)CC1OCC=C2CN3CCC45C6=CC(=O)C(=O)C([N+](=O)[O-])=C6NC4C1C2CC35` (stereo not given), the Inhibition in test [1] was 12.88%; in test [2] it was -13.17%; in test [3] it was 11.73%; in test [4], 18.83%; in test [5], -2.29%; in test [6] it was -2.47%.
For the compound `c1ccc(-c2nnc3nc(N4CCCCC4)nc(N4CCCCC4)n23)cc1`, the Inhibition in test [1] was -3.53%; in test [2], -1.96%; in test [3], 14.28%; in test [4] it was 1.6%; in test [5] it was 1.09%; in test [6], -15.11%.
Take `O=S(=O)(O)c1ccc2c(c1)C(C(Cl)(Cl)Cl)OC(C(Cl)(Cl)Cl)O2` (stereo not given): the Inhibition in test [1] was 10.71%; in test [2], -8.34%; in test [3], 18.82%; in test [4], 1.9%; in test [5], -0.48%; in test [6], -7.32%.
For `CC(=O)n1cc(C2CC(=O)OC3=C2CC(=O)C(C)(C)C3)c2ccccc21` (stereo not given), the Inhibition in test [1] is 13.95%; in test [2], 4.13%; in test [3] it was 1.01%; in test [4] it was 11.94%; in test [5], 2.8%; in test [6], -0.61%.
With `CC1=CC2=C(C=O)C(=O)[C@](C)(O)[C@@H](O)C2=CO1`, the Inhibition in test [1] is -0.76%; in test [2] it was 11.76%; in test [3] it was 8.5%; in test [4] it was 9.69%; in test [5], 4.9%; in test [6], -12.05%.
Turning to `CCC(C)N=C(S)Nc1ccccc1` (stereo not given), the Inhibition in test [1] was -4.21%; in test [2] it was 6.89%; in test [3] it was 4.84%; in test [4], 5.07%; in test [5], 5.4%; in test [6], -3.02%.
For the compound `Cn1ncc2c(Nc3ccccc3Cl)nc(Nc3ccccc3Cl)nc21`, the Inhibition in test [1] is 12.86%; in test [2], -3.35%; in test [3], -7.44%; in test [4], 23.76%; in test [5] it was 8.17%; in test [6] it was -4.25%.
For `Clc1c(Cl)c(Cl)c2[nH]nnc2c1Cl`, the Inhibition in test [1] was -10.41%; in test [2], -8.91%; in test [3] it was 8.31%; in test [4], 1.32%; in test [5], 18.5%; in test [6], -10.27%.
For `S=C(Sc1ccc(Cl)cc1)Sc1ccc(Cl)cc1`, the Inhibition was -6.64% in test [1]; 10.03% in test [2]; 10.65% in test [3]; 7.47% in test [4]; 2.15% in test [5]; -8.72% in test [6].
Take `CCCOc1ccc(-c2nc(-c3ccc([N+](=O)[O-])cc3)cs2)cc1`: the Inhibition is 9.47% in test [1]; 16.16% in test [2]; 3.67% in test [3]; 10.79% in test [4]; 5.94% in test [5]; -3.16% in test [6].
In the case of `O=C(N(c1ccccc1)c1ccccc1)N(c1ccccc1)c1ccccc1`, the Inhibition in test [1] was 13.33%; in test [2], 0.28%; in test [3], 8.76%; in test [4], 13.27%; in test [5], 9.21%; in test [6], -13.12%.
Turning to `CC(C)(C)c1ccc(NS(=O)(=O)c2ccc(N)cc2)cc1`, the Inhibition in test [1] was 8.8%; in test [2], 3.26%; in test [3], -6.26%; in test [4] it was 16.84%; in test [5], 3.64%; in test [6], -7.4%.
In the case of `NC(=O)c1cc2c3ccccc3ccn2c1-c1ccccc1`, the Inhibition in test [1] was 8.37%; in test [2], -5.02%; in test [3], 3.37%; in test [4], 9.25%; in test [5], 6.45%; in test [6], -9.75%.
In the case of `CCOC(=O)C(C#N)C(=N)C1C(=O)OC2CCCCC21` (stereo not given), the Inhibition in test [1] was 5.44%; in test [2], -19.8%; in test [3], 15.65%; in test [4], 4.77%; in test [5] it was -2.13%; in test [6], -12.86%.
With `Cc1cc(NC(=O)Nc2cc(F)ccc2F)no1`, the Inhibition in test [1] was -1.77%; in test [2], -0.21%; in test [3] it was 10.41%; in test [4], 7.53%; in test [5] it was 2.67%; in test [6], -5.29%.
With `CCOC(=O)c1cc(-c2ccccc2)nc2ccc(C)cc12` [NEOCINCHOPHEN], the Inhibition in test [1] was 2.82%; in test [2], 5.48%; in test [3] it was -14.74%; in test [4], 14.7%; in test [5], 9.92%; in test [6] it was 24.59%.
`C#CCOCC1CN(c2ccccc2)C(=O)O1` (stereo not given): the Inhibition in test [1] was -1.12%; in test [2], 12.08%; in test [3], 6.4%; in test [4], 9.96%; in test [5], 6.35%; in test [6], -15.19%.
Regarding `Cc1ccc(Nc2ccc(N)cc2S(=O)(=O)O)cc1`, the Inhibition in test [1] was 11.37%; in test [2], 8.99%; in test [3] it was -1.31%; in test [4] it was 9.09%; in test [5], 3.65%; in test [6], -9.37%.
For the compound `Oc1ccc(/C=C\c2cnccn2)cc1`, the Inhibition in test [1] is 3.99%; in test [2] it was -7.27%; in test [3] it was 16.94%; in test [4] it was 16.23%; in test [5] it was 1.24%; in test [6] it was -11.21%.
For the compound `Nc1cc(-c2ccccc2)ccc1O`, the Inhibition is 13.15% in test [1]; -7.9% in test [2]; 6.67% in test [3]; 17.45% in test [4]; 4.12% in test [5]; -0.33% in test [6].
Regarding `N=C(N)Nc1ccc(NC(=N)N)cc1`, the Inhibition was 18.17% in test [1]; -6.06% in test [2]; 9.96% in test [3]; 17.17% in test [4]; -1.51% in test [5]; -0.62% in test [6].
For the compound `COC(=NC(C)C)NC(C)C`, the Inhibition in test [1] was 0.33%; in test [2], -8.49%; in test [3], 15.21%; in test [4], 8%; in test [5], 1.22%; in test [6], -13.2%.
Turning to `CC(C)(C)c1ccc(OCC(=O)O)cc1`, the Inhibition in test [1] is 4.22%; in test [2], -1%; in test [3] it was 10.46%; in test [4], 8.68%; in test [5], 8.84%; in test [6], -1.59%.
Turning to `O=c1ccn2c(n1)SC(c1ccccc1)C2` (stereo not given), the Inhibition in test [1] is 9.54%; in test [2], 7.52%; in test [3], 0.87%; in test [4], 5.49%; in test [5], 4.6%; in test [6] it was -10.89%.
Consider `CN(C)c1ccc2c(c1)Sc1cc(N(C)C)ccc1N2C(=O)c1ccccc1`, for which the Inhibition was -9.71% in test [1]; 0.08% in test [2]; 1.67% in test [3]; 25.07% in test [4]; 11% in test [5]; -3.81% in test [6].
